Data taken from PubChem BioAssay (Tox21).
Records with an inconclusive call do not appear. Calls of active or inactive are those of the source. Unless noted, the call rests on the fitted dose curve.

Columns and labels:
[1] = Nuclear factor erythroid 2-related factor 2/antioxidant responsive element (Nrf2/ARE) small molecule agonists: qHTS cell viability counter screen in human keratinocytes (AID 1919968; active means well fitted cell-killing curve with a large enough effect in the repeat runs; further: nearly all actives have a fitted effect of over 55% in size)
How it was run: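 Cells of the KeratinoSens line were plated at 1,500 per well and left for 5 h before compound transfer from DMSO stocks. After a 23 h incubation (37 C, 5% CO2), CellTiter-Fluor was added. Signal was taken as fluorescence intensity 1 h later.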

[2] = Nuclear factor erythroid 2-related factor 2/antioxidant responsive element (Nrf2/ARE) small molecule agonists: luciferase reporter gene qHTS assay in human keratinocytes (AID 1919969); further: nearly all actives have a fitted effect of over 35% in size
[3] = G protein-coupled receptor (GPCR) small molecule agonists, calcium flux assay: HEK293 wild type cell line counter screen (AID 1920065)
How it was run: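 Tox21 10K compounds, 15 concentrations each in triplicate, pin-transferred in DMSO onto dye-loaded cells; kinetic read at 480/540 nm for 3 min, 1 s intervals.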

[4] = p53 small molecule agonists, cell-based qHTS assay with rat liver microsomes: qHTS cell viability counter screen (AID 1963580); further: nearly all actives have a fitted effect of over 45% in size
How it was run: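 Cytotoxicity counter screen: intracellular ATP read by CellTiter-Glo luminescence in the p53 reporter wells. HCT-116 p53RE-bla cells were treated for 16 h at 37 C alongside rat liver microsomes and NADPH, each 0.5 mg/mL final.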

[5] = p53 small molecule agonists, cell-based qHTS assay: qHTS cell viability counter screen (AID 1963581); further: nearly all actives have a fitted effect of over 45% in size
How it was run: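 ATP content measured by luminescence in HCT-116 p53RE-bla cells treated 16 h at 37 C, same wells as the reporter screen.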

[6] = target: 5-hydroxytryptamine receptor 2A (Homo sapiens) (UniProt P28223); assay: 5-hydroxytryptamine receptor 2A (HTR2A) small molecule antagonists, cell-based qHTS assay (AID 1963586); further: nearly all actives have a fitted effect of over 45% in size
Chain of 5-hydroxytryptamine receptor 2A (Homo sapiens) (P28223 whole entry, looked up): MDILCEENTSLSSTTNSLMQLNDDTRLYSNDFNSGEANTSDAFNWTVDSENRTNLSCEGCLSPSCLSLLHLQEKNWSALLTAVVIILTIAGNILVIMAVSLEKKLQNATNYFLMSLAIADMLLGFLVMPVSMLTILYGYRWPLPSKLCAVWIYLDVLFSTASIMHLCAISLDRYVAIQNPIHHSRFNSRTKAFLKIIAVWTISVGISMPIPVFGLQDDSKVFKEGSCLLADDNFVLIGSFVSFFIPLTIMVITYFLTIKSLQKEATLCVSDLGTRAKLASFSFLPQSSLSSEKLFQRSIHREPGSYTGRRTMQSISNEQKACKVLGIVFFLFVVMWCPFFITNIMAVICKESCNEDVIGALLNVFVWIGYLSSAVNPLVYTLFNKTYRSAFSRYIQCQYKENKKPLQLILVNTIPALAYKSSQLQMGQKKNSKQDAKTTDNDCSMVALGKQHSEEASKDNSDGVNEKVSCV
How it was run: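 CHO cells stably expressing human HTR2A were plated for 18 h at 37 C, then loaded with calcium dye for 1 h. Compounds were preincubated 5 min at room temperature before DOI (4 nM solution) was added. Kinetic fluorescence was read for 3 min.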

[7] = target: 5-hydroxytryptamine receptor 2A (Homo sapiens) (UniProt P28223); assay: 5-hydroxytryptamine receptor 2A (HTR2A) small molecule agonists, cell-based qHTS assay (AID 1963587); further: nearly all actives have a fitted effect of over 30% in size
How it was run: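 Kinetic calcium-flux fluorescence (2 min, 1 sec intervals) after compound addition in agonist mode. HTR2A-CHO cells were cultured 18 h, then dye-loaded 1 h at 37 C.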

[8] = target: Muscarinic acetylcholine receptor M1 (Homo sapiens) (UniProt P11229); assay: Cholinergic receptor muscarinic 1 (CHRM1) small molecule agonists, cell-based qHTS assay (AID 1963589); further: nearly all actives have a fitted effect of over 35% in size
Chain of Muscarinic acetylcholine receptor M1 (Homo sapiens) (P11229 whole entry, looked up): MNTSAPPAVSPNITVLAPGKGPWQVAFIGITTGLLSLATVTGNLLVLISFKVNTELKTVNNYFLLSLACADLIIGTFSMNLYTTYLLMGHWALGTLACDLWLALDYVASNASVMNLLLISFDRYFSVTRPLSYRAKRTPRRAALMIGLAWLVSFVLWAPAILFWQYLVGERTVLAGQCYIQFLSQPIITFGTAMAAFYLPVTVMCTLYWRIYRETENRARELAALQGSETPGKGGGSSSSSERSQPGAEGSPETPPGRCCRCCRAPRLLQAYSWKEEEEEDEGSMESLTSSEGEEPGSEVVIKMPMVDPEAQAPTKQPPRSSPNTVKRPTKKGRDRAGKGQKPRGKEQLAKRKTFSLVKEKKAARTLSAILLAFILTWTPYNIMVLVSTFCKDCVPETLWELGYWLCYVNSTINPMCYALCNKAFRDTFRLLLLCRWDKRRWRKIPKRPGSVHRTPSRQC
How it was run: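 Homogeneous fluorescence calcium flux, agonist mode. Human M1-expressing CHO cells; compound dosed at 15 concentrations, three independent runs; signal sampled every 1 sec.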

[9] = target: Beta-2 adrenergic receptor (Homo sapiens) (UniProt P07550); assay: Adrenergic beta2 receptor (ADRB2) small molecule antagonists, cell-based qHTS assay (AID 1963592); further: series mostly up to about 92 µM; nearly all actives have a fitted effect of over 50% in size
Chain of Beta-2 adrenergic receptor (Homo sapiens) (P07550 whole entry, looked up): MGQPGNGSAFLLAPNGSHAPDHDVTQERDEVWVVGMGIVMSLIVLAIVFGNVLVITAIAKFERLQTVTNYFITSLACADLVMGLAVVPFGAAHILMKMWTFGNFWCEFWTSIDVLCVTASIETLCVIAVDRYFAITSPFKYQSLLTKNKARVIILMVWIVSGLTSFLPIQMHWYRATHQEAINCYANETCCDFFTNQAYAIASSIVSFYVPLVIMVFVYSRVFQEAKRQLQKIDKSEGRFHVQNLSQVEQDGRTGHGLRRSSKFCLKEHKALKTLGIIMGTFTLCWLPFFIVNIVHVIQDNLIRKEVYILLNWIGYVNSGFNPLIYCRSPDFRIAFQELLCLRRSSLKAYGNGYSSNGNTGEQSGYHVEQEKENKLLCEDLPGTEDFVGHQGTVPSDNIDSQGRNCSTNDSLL
How it was run: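 Assay format: CHO-ADRB2 cells, 18-20hr seeding at 37C/5% CO2, then compound plus 1nM isoproterenol agonist mix for 0.5hr RT. Homogeneous time-resolved fluorescence cAMP detection after 1hr, expressed as 665/615 nm ratio.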

[10] = target: Beta-2 adrenergic receptor (Homo sapiens) (UniProt P07550); assay: Adrenergic beta2 receptor (ADRB2) small molecule agonists, cell-based qHTS assay (AID 1963593);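 further: CHO cells stably overexpressing human ADRB2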
How it was run: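 CHO cells stably over-expressing ADRB2 were plated overnight at 37C, then dosed with compounds plus a stimulation mix containing 100uM IBMX and 25uM Ro-20-1724 for 0.5hr at room temperature. cAMP was measured by HTRF competition, 1hr.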

[11] = target: D(2) dopamine receptor (Homo sapiens) (UniProt P14416); assay: Dopamine D2 receptor (DRD2) small molecule agonists, cell-based qHTS assay (AID 1963594); further: nearly all actives have a fitted effect of over 35% in size
Chain of D(2) dopamine receptor (Homo sapiens) (P14416 whole entry, looked up): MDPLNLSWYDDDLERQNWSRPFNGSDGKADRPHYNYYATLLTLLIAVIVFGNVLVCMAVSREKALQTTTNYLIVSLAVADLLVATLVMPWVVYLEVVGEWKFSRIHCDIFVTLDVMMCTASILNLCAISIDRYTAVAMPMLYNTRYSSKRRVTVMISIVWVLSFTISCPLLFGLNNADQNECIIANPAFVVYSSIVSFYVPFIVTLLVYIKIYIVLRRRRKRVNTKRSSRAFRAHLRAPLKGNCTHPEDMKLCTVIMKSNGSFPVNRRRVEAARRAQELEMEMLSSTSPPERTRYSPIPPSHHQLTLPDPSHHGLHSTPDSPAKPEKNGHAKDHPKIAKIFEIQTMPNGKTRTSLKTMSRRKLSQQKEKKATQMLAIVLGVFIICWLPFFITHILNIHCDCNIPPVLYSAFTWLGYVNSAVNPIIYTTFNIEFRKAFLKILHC
How it was run: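 cAMP accumulation in DRD2-HEK293 cells measured by HTRF after 1 h detection; compounds added 10 min before NKH477 (200nM […]) forskolin-analogue stimulation, 30 min at room temperature, with Ro20-1724 present at 0.1 mM final.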

[12] = p53 small molecule agonists, cell-based qHTS assay with human liver microsomes: qHTS cell viability counter screen (AID 1963579); further: nearly all actives have a fitted effect of over 45% in size
How it was run: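 Cells carrying the p53 response-element beta-lactamase reporter are treated for 16 h at 37 C with test compounds in the presence of human liver microsomes and NADPH (both 0.5 mg/mL final); ATP-based CellTiter-Glo luminescence then reports viability.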

[13] = cAMP Responsive Elements (CRE) small molecule agonists, cell-based qHTS assay (AID 1963590)
How it was run: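 HEK 293T cells stably bearing CRE-bla were plated at 2,000 cells per well and rested 18 h. Compounds, positive controls or DMSO were added for 3 h at 37 C. LiveBLAzer B/G substrate was then loaded for 2 h at room temperature.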

[14] = cAMP Responsive Elements (CRE) small molecule antagonists, cell-based qHTS assay (AID 1963591; active means well fitted inhibition curve with a large enough effect in the signal ratio in the repeat runs, not every such curve was filed as active; the % refers to the signal ratio)
How it was run: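 First, CRE-bla HEK293T cells settled 18 h at 37 C. Next, compound and 0.25 uM final NKH477 were applied for 3 h. Last, LiveBLAzer B/G substrate was loaded for 2 h at room temperature.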

[15] = target: D(2) dopamine receptor (Homo sapiens) (UniProt P14416); assay: Dopamine D2 receptor (DRD2) small molecule antagonists, cell-based qHTS assay (AID 1963595; active means well fitted inhibition curve with a large enough effect in the signal ratio in the repeat runs, with a control signal flat; the % refers to the signal ratio)
How it was run: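 HEK293 cells stably expressing DRD2, preincubated with 0.1 mM Ro20-1724 and compounds 10 min, were stimulated with 200 nM NKH477 plus 12 nM quinpirole for 30 min at room temperature; cAMP measured by HTRF (665/620 nm).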

[16] = p53 small molecule agonists, cell-based qHTS assay with rat liver microsomes (AID 1963578)
How it was run: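 Read-out is beta-lactamase reporter fluorescence (LiveBLAzer, 2 h, room temperature, dark) in p53RE-bla cells treated 16 h at 37 C with compound, rat liver microsomes and NADPH, both 0.5 mg/mL final.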

[17] = p53 small molecule agonists, cell-based qHTS assay (AID 1963582; active means well fitted activation curve with a large enough effect in the signal ratio in the repeat runs, not every such curve was filed as active; the % refers to the signal ratio)
How it was run: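 16 h compound exposure (37 C) of p53 response element–bla cells, preceded by 5 h recovery at 37 C/5% CO2; read-out via LiveBLAzer B/G FRET substrate, 2 h RT, fluorescence intensity.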

[18] = target: Muscarinic acetylcholine receptor M1 (Homo sapiens) (UniProt P11229); assay: Cholinergic receptor muscarinic 1 (CHRM1) small molecule antagonists, cell-based qHTS assay (AID 1963588); further: nearly all actives have a fitted effect of over 40% in size
How it was run: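 Compounds were tested at 15 concentrations in three independent runs. Dye-loaded CHRM1-CHO cells were exposed 5 min at room temperature before stimulation by acetylcholine added at 50nM. Intracellular calcium was read kinetically on FDSS for 3 min.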
On the % scale 0 is the no-effect control and ±100 the full control effect.

Cc1nccn1-c1ccc(Sc2cccc(C3(C(N)=O)CCOCC3)c2)cc1
inactive: Potency [1] | Potency [2] | Potency [3] | Potency [4] | Potency [5] | Potency [6] | Potency [7] | Potency [8] | Potency [9] | Potency [10] | Potency [11]

COc1nc(C)nc(Cl)c1NC1=NCCN1
inactive: Potency [1] | Potency [2] | Potency [12] | Potency [4] | Potency [5] | Potency [13] | Potency [14] | Potency [9] | Potency [10] | Potency [15]

Clc1ccc2nsnc2c1NC1=NCCN1
inactive: Potency [1] | Potency [2] | Potency [16] | Potency [4] | Potency [5] | Potency [17] | Potency [6] | Potency [7] | Potency [18] | Potency [8] | Potency [13] | Potency [14] | Potency [9] | Potency [10] | Potency [11] | Potency [15]

CC(CSC(=O)c1ccccc1)C(=O)N1C[C@@H](Sc2ccccc2)C[C@H]1C(=O)O (some centres undefined)
inactive: activity change, negative = cytotoxicity [1] -6.69% [at 19 µM] | activity, positive = activation [2] -3.94% [at 19 µM] | activation [3] 0.566% [at 11.8 µM] | activity change, negative = cytotoxicity [12] -12.9% [at 13.5 µM] | activity change, negative = cytotoxicity [4] -5.44% [at 13.5 µM] | activity change, negative = cytotoxicity [5] 14.1% [at 13.5 µM] | activity, negative = inhibition [6] 20.9% [at 12.7 µM] | activation [7] -7.52% [at 15.9 µM] | activity, negative = inhibition [18] 17.6% [at 12.6 µM] | activation [8] -0.159% [at 15.8 µM] | activation [13] -1.82% [at 19 µM] | activity change, negative = inhibition [9] 10.2% [at 19 µM]
